# Bioassay records (PubChem)
# Only some compounds are listed: those with a hit (about 3.3% of all), similar ones and a draw of the others.
# LDHA block – inhibitors of human lactate dehydrogenase A; P00338; purified LDHA, NADH/diaphorase-resazurin fluorescence; hits give low values; activity change, % (values are at about 110 or 230 µM); 480,000 compounds, 0.15% hits; in the data active = activity change below about -30%; inconclusive = mostly about -25% to -30%;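 also: plate controls were DMSO wells for no effect and wells without enzyme for full effect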
#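 Enzyme activity of human lactate dehydrogenase 5 (2 nM; 0.06 mM NADH, 0.2 mM pyruvate, 5 min, RT) is measured via a resazurin/diaphorase fluorescence readout of residual NADH.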
# D3 ag – agonists of human D3 dopamine receptor. P35462. D3R DiscoveRx beta-arrestin cells, luminescence, 90 min. max activation, %. 410,000 compounds, 0.58% hits. AID 652048; in the data active = max activation above about 30%; also: 0% is about no effect
# Target sequence (P35462 whole entry, looked up): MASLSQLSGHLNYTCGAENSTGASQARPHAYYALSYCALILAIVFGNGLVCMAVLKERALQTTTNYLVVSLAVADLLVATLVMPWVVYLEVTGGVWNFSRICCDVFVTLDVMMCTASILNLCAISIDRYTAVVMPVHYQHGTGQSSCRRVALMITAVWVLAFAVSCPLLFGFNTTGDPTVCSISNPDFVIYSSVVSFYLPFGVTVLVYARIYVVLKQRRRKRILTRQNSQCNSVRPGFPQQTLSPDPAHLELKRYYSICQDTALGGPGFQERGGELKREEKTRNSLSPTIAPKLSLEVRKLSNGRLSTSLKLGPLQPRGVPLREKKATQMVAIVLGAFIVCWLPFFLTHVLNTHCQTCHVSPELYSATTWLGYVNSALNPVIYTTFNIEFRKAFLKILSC
#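 Cells at 1500/well, incubated overnight, then treated with pinned compounds (dopamine as control) for 90 min at 37 degrees C. DiscoveRx reagent added for 30 - 60 minutes at room temperature; luminescence read.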
# D3 antag – antagonists of human D3 dopamine receptor | P35462 | D3R cells, DiscoveRx beta-arrestin luminescence, antagonist mode; hits give low values | max response, negative = inhibition, % | 360,000 compounds, 2.5% hits | AID 652054; in the data active = max response below about -50%; inconclusive = no clear call, values can overlap the other calls; also: % is scaled to controls: 0 for no effect and ±100 for the full control effect
#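 Cells expressing the human receptor were seeded at 1500 cells/well, incubated overnight at 37 degrees C in 5% CO2, then exposed to library compounds with dopamine controls for 90 minutes at 37 degrees C before luminescent detection.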
# PI4K2A block – inhibitors of human PI4K2A; Q9BTU6; purified PI4K2A, ADP-Glo luminescence, 1 h; hits give low values; activity change, negative = inhibition, % at 76.9 µM; 420,000 compounds, 0.13% hits; in the data active = activity change below about -50%; inconclusive = mostly about -30% to -49%;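 also: -100% = wells without enzyme as full effect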
#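 PI4K2A activity was measured by ADP-Glo luminescence: enzyme (4 ug/mL stock) and phosphatidylinositol (1.2 mM stock) in Tris pH 7.5/MgCl2/EGTA/Triton X-100 buffer were reacted with ATP (300 microM stock) for one hour at ambient temperature.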
# PI5P4K alpha inh – inhibitors of human PI5P4K alpha. P48426. PI5P4Kalpha enzyme, ADP-Glo luminescence, 60 min; hits give low values. max response, %. 330,000 compounds, 1.2% hits; active = max response of -50% or lower; inconclusive = between -30% and -50%; inactive = -30% or higher; also: value at the top dose of about 77 µM; % is scaled to controls: 0 for no effect and ±100 for the full control effect
#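 ADP-Glo luminescence end-point after a 60 min room-temperature kinase reaction. PI5P4Kalpha and substrate in HEPES pH 7.4 buffer with EGTA, 0.1% CHAPS and 5% DMSO; ATP at 5 microM final.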
# Numbers without * were called inactive; ? = inconclusive; · = no result given.
SMILES,LDHA block,D3 ag,D3 antag,PI4K2A block,PI5P4K alpha inh
COc1cccc(NC(=O)CSc2nc(Cl)nc3nc[nH]c23)c1,5,·,·,·,·
Cc1ccsc1/C=N/n1c(-c2ccccc2)n[nH]c1=S,-6,-1,-1,6,-6
COc1cc(/C=C(/C(=O)c2cccs2)c2nc3ccccc3[nH]2)cc(OC)c1O,8,-9,-100*,-16,-13
COC(=O)c1cc(CN2CCN(c3ccccc3)CC2)ccc1O,2,5,-56*,-3,0
OC(c1ccc(CN2CCCCC2)cc1)c1ncc(-c2ccccc2)[nH]1 (stereo not given),2,-15,-107*,3,9
COc1ccccc1NC(=O)CSC(N)=O,-5,4,-107*,?,-2
Cc1ccc(NC(=O)COc2ncnc3ccccc23)c(C)c1,8,·,·,·,·
CC(=O)N(C)C[C@@H]1Oc2ncc(Br)cc2C(=O)N([C@H](C)CO)C[C@@H]1C,-34*,1,10,-8,-7
Cc1nn(CC(=O)NCCCN2CCN(Cc3ccccc3)CC2)c(=O)c2cc(-c3ccccc3)nn12,-4,-17,-66*,2,-4
Cc1ccc2c(c1)C(=O)C(=O)N2c1ccc(Cl)cc1,4,-56,-55*,0,-3
CC(=O)N1CCN(C(C(=O)O)c2c[nH]c3ccc(Cl)cc23)CC1 (stereo not given),3,·,·,·,·
COC(=O)CCCNC(=O)CN1CCCCC1C (stereo not given),-2,·,·,·,·
O=[N+]([O-])c1cccc(C=Nc2cccc3ccccc23)c1O,1,-16,-11,-2,?
CC(=O)Nc1nc2ncccn2c1-c1ccc(C)cc1,·,·,·,5,·
CCCCN1CCN(C(=O)c2cn(C(C)c3ccccc3)nn2)CC1 (stereo not given),·,·,·,-3,·
CCCCNC(=O)c1onc(CSc2ccncc2)c1C(=O)NCCCC,-2,59*,-3,6,-3
O=C(CCS(=O)(=O)c1ccc2c(c1)NC(=O)CS2)NCCc1ccccc1,-3,2,1,3,-1
COc1ccc(CNC(=O)c2ccc(CNS(=O)(=O)c3ccc(OC)cc3)cc2)cc1,-4,-3,·,0,·
O=c1c2ccccc2sc2nc(C3CCCCC3)n(Cc3ccco3)c(=O)c12,-3,19,-6,0,·
Cc1ccc(NC(=O)C(C)N(C)Cc2ccc3ccccc3c2)c(C)c1 (stereo not given),-2,·,·,·,·
O=C(CSc1ccc(F)cc1)Nc1cc2c(cc1Cl)OCCCO2,0,·,·,·,·
CN1CCN(CCCC(=O)c2ccc(F)cc2)CC1,0,-6,-60*,5,-1
O=C(CC1NCCc2ccccc21)Nc1ccc(Oc2ccccc2)cc1 (stereo not given),-6,15,?,3,14
COc1cccc(Cn2nc(SC)c(S(=O)(=O)c3ccccc3)c2N(C(C)=O)C(C)=O)c1,-5,7,·,12,·
O=C(Nc1cccc2ncccc12)C1CCCN(S(=O)(=O)c2ccc(F)cc2)C1 (stereo not given),19,·,·,·,·
SMILES,LDHA block,D3 ag,D3 antag,PI4K2A block,PI5P4K alpha inh
CCN1C(=O)[C@H]2[C@@H](c3ccc(-c4ccc(C(C)=O)cc4)c(OC)c3)N[C@@](Cc3ccccc3)(C(=O)OC)[C@H]2C1=O,1,-8,-59*,-5,13
O=C(O)c1ccc(NS(=O)(=O)c2ccc(Cl)c(C(=O)Nc3ccccc3)c2)cc1,-5,3,23,-3,1
CCOC(=O)N1CCN(S(=O)(=O)c2ccc(C(=O)Nc3nnc(C)o3)cc2)CC1,2,-17,-51*,-1,5
Oc1ccc(CSc2nc3ccccc3s2)c2cccnc12,-1,·,·,·,·
O=C1[C@@H]2Cc3c([nH]c4ccccc34)C(c3cccc([N+](=O)[O-])c3)N2C(=O)CN1CCCO (stereo not given in full),1,-9,-58*,1,2
C/C(=N\NC(=O)c1ccc(C)cc1C)c1ccc2c(c1)OCO2,1,0,-9,-6,3
O=C(CSc1nnc(-c2ccco2)n1Cc1ccccc1)c1ccccc1,-9,0,1,-3,2
Cc1ccc(COC(=O)C(C)NC(=O)c2ccccc2)cc1 (stereo not given),-3,·,·,·,·
CC(C)Cn1c(=S)[nH]c2ccccc2c1=O,0,1,4,-3,2
CCNC(=S)NC1CC2CCCC(C1)N2CCc1ccccc1 (stereo not given),-9,-1,0,0,-4
O=C(/C=C/c1ccc(F)cc1)N1CCN(Cc2ccccc2)CC1,1,-20,-69*,4,3
CC1(Cc2cccc(F)c2)C(=O)Nc2ccc(-c3cccnc3)cc21 (stereo not given),-8,-19,-17,4,1
O=C(COC(=O)c1ccccc1O)NNC(=O)c1ccc(Br)cc1,-4,-11,-58*,0,-5
Cc1cc(C)cc(NC(=O)CSc2nc(N)c(NC(=O)c3cccs3)c(=O)[nH]2)c1,-32*,-13,-8,-1,6
O=C(NCCCNC1CCCCC1)c1cc2ccccc2[nH]1,-3,·,·,·,·
COc1cc(C(=O)OCCCc2cc3ccccc3c(=O)o2)cc(OC)c1OC,-3,18,4,5,0
COc1ccccc1N1CCN(CCCNC(=O)C2CCCN(c3ncnc4c3nc3n4CCCCC3)C2)CC1 (stereo not given),1,-20,-104*,-4,-4
CC(CCc1ccccc1)NCc1cccc2ccccc12 (stereo not given),-8,3,-54*,1,3
Fc1ccc(-c2cc3nc4c(c(N5CCOCC5)n3n2)CCCC4)cc1,9,47*,46,-1,·
O=C(CC1Sc2ccccc2NC1=O)NNc1cc(Cl)ccc1Cl (stereo not given),-10,36*,47,10,1
O=C(N/N=C1/CC2CCC1C2)c1cc2ccccc2cc1O (stereo not given),1,-1,-8,-1,-56*
N#Cc1ccc(C(C(=O)Nc2ccc3c(c2)OCCO3)n2c(=O)c(-c3ccco3)nc3ccccc32)cc1 (stereo not given),0,-2,-4,-5,?
CCCCn1nc(C(=O)N(C)Cc2cnn(-c3ccccc3)c2)c2ccccc2c1=O,-3,·,·,·,·
Cc1ccc(OCC(=O)Nc2ccc3c(c2)nc(CCN2CCC(C)CC2)n3C)cc1,3,-16,-54*,-1,-3
O=C(/C=C/c1cccs1)Nc1ccc2c(c1)CCC2,-1,·,·,·,·
SMILES,LDHA block,D3 ag,D3 antag,PI4K2A block,PI5P4K alpha inh
Cc1cccc(C(=O)NCCCN(C)CC(F)(F)F)n1,-31*,·,·,·,·
COc1ccc(C(O)(CCN2CCCCC2)C2CCCCC2)cc1 (stereo not given),-6,-41,-52*,-6,4
CC1CCN(c2nc(-c3cccnc3)nc3scc(-c4ccccc4)c23)CC1,-2,1,50,5,1
Cc1ccccc1NC(=O)C1CCn2c(C(=O)c3ccccc3)ccc21 (stereo not given),3,·,·,·,·
CCc1nc2ccc(C(=O)NCCCN3CCN(c4ccccc4F)CC3)cc2nc1CC,-4,18,-66*,2,2
N#CC1=C(N)SC(N)=C(C#N)C1CCc1ccccc1,5,8,-7,-5,-84*
O=C(O)c1cccc(NC(=S)N/N=C/c2ccccc2OCc2ccc(Br)cc2)c1,-7,2,-10,-3,-65*
COc1cccc(C(=O)Nc2ccc3oc(-c4ccccc4Cl)nc3c2)c1,3,·,·,·,·
COc1ccccc1-c1cc(C(=O)O)c2cccc(C)c2n1,4,·,·,·,·
COc1ccc(N(C)C(=O)CCC(=O)Nc2ccc3nc(N4CCOCC4)cc(C)c3c2)c(OC)c1,10,35*,-6,3,·
